# Compound activity from PubChem BioAssay.
# An excerpt weighted towards active compounds, which were near 1.5% of everything screened.
# ugtP null kill: growth inhibition of S. aureus ugtP deletion strain. S. aureus RN4220 ugtP deletion, OD600 growth, 16 h. growth inhibition, % (no concentration beside the values). 330,000 tested, 0.54% active; in the data active = growth inhibition above about 68%;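 also: plate controls were untreated wells for no effect and antibiotic for full effect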
# SSB-PriA inh: blocks PriA binding to SSB C-terminal tail | inhibition, % at 33 µM | AlphaScreen SSBct-PriA binding, biotinylated peptide | 430,000 tested, 0.6% active; in the data active = inhibition mostly above about 37%, no sharp cut-off; inactive = mostly below about 20%;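 also: plate controls were negative control peptide for no effect and reference peptide for full effect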
# CCHFV vOTU inh: CCHFV vOTU protease inhibition | 370,000 tested, 0.55% active | inhibition, % at 11.5 µM | Pep-AMC fluorescence | AID 651958; in the data active = inhibition above about 30%; also: 0% = vehicle wells with enzyme and 100% = no enzyme wells
# Sa RN4220 lethal: S. aureus RN4220 growth inhibition. OD600, 16 h. inhibition, % (no concentration beside the values). 330,000 tested, 0.33% active. AID 1259311; in the data active = inhibition above about 85%;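 also: plate controls were untreated cells for no effect and reference antibiotic for full effect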
# VHR inh abs: DUSP3 (human) phosphatase inhibition | recombinant VHR phosphatase, pNPP absorbance | AID 1654 | 290,000 tested, 0.52% active | inhibition, % at 13.3 µM; in the data active = inhibition above about 50%
# Target sequence (P51452 whole entry, looked up): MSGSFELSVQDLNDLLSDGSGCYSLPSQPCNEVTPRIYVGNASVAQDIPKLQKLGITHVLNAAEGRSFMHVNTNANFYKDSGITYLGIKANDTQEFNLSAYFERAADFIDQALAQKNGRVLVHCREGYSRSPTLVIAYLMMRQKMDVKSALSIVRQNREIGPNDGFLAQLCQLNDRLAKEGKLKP
# Active calls of the source: *; nt = no result given.
SMILES,ugtP null kill,SSB-PriA inh,CCHFV vOTU inh,Sa RN4220 lethal,VHR inh abs
CCCN1CCCc2cc(CCNS(=O)(=O)CC(C)C)ccc21,nt,74.0*,nt,nt,nt
Cc1cccc(NCc2ccc(O)c3ncccc23)c1,-2.2,46.6*,-0.8,3.2,7.5
COc1ccc(C(CNC(=O)C(=O)NC2CCCC2)N2CCN(C)CC2)cc1 (stereo not given),9.9,-14.8,-1.9,1.9,nt
Oc1ccc(CNc2cc(Cl)cc(Cl)c2)c2cccnc12,nt,66.8*,nt,nt,nt
Cc1ccc(Nc2c([N+](=O)[O-])cc(C(=O)N3CC(=O)Nc4ccccc43)cc2[N+](=O)[O-])c(C)c1,-13.3,42.6*,10.1,-3.6,17.8
c1ccc(Nc2nc(NCC3CCCO3)c3ccccc3n2)cc1 (stereo not given),-34.5,10.7,23.3,-1.1,-2.6
Cc1ccc(S(=O)(=O)NCCc2ccc3c(c2)CCCN3C)cc1Cl,nt,38.0*,nt,nt,nt
O=C(NN=Cc1cc([N+](=O)[O-])ccc1O)C1CCCCC1,85.6*,4.0,nt,94.7*,nt
Cc1ccc(C(=O)NCCC(=O)NCc2ccco2)cc1,3.8,-19.5,4.1,1.0,53.5*
COc1ccccc1OC(C)C(=O)Nc1ccc2c(c1)OCCO2 (stereo not given),-1.1,-22.1,-8.9,5.0,56.2*
CSc1ccc(C(=O)C2CCCN(C)C2)cc1 (stereo not given),5.9,-24.4,12.9,3.9,53.3*
Cc1cccc(OCC(=O)Nc2ccc3nc(C)n(-c4ccc(F)cc4)c(=O)c3c2)c1C,nt,-8.0,nt,nt,nt
CCCN1CCCc2cc(CCNS(C)(=O)=O)ccc21,nt,70.0*,nt,nt,nt
CCCCNS(=O)(=O)c1ccc2nc(SCC(=O)Nc3sccc3C#N)[nH]c2c1,-4.5,-31.9,29.6*,-0.3,10.4
Cc1ccc(Cl)cc1NC(=O)CCNC(=O)N1CC(=O)Nc2ccccc21,9.4,-21.3,9.2,-0.5,-14.6
Cc1ccc(-c2cn3cccc(C)c3n2)cc1N,nt,1.0,nt,nt,nt
c1ccc(-c2csc(Nc3ncccn3)n2)nc1,nt,69.9*,nt,nt,nt
CCCC(=O)NC(=S)Nc1ccc(NC(=O)c2cccs2)cc1,72.4,8.3,-10.4,2.8,-8.1
Oc1ccc(CNc2cccc(F)c2)c2cccnc12,nt,45.0,nt,nt,nt
CCn1nc([N+](=O)[O-])c(C(C#N)c2nc3cc(C(F)(F)F)ccc3s2)c(Cl)c1=O (stereo not given),91.5*,73.3*,27.1,99.1*,9.0
O=C(NC[C@@H](O)Cc1ccccc1)c1cccc(Br)c1,nt,-9.0,nt,nt,nt
Cc1ccc(C(=O)Nc2ccccn2)cc1S(=O)(=O)N1CCCCCC1,nt,-1.0,nt,nt,nt
CCCCCCCCCCCCN1C(CC(=O)O)c2cc(F)ccc2S1(=O)=O (stereo not given),21.0,nt,nt,6.9,nt
COC(=O)c1cccc2c1-c1ccccc1C2=NO,20.6,-18.7,nt,-0.8,nt
Nc1ccccc1N=Nc1ccccc1N,20.8,82.9*,16.7,6.3,25.1
SMILES,ugtP null kill,SSB-PriA inh,CCHFV vOTU inh,Sa RN4220 lethal,VHR inh abs
Nc1nc(-c2ccc(-c3ccccc3)cc2)cs1,18.6,13.9,-1.5,0.5,-4.4
CCOc1ccc(Nc2ccc([N+](=O)[O-])c3nonc23)cc1,4.5,77.5*,9.5,12.4,4.4
O=C1C2C3C=CC(C3)C2C(=O)N1c1ccc(-c2ccc(N3C(=O)C4C5C=CC(C5)C4C3=O)cc2)cc1 (stereo not given),nt,-22.0,nt,nt,nt
CCCN1CCCc2cc(CCNC(=O)C(=O)Nc3ccccc3OCC)ccc21,nt,58.0,nt,nt,nt
Clc1ccc(C[n+]2c(-c3ccccc3)cc(-c3ccccc3)cc2-c2ccccc2)cc1,99.6*,4.6,4.3,100.1*,nt
Cc1noc(C)c1S(=O)(=O)N1CCCC(Oc2nccnc2N(C)C)C1 (stereo not given),nt,-13.0,nt,nt,nt
COc1ccccc1OCC#CCNC(=O)c1ccccc1SC,nt,0.0,nt,nt,nt
O=C1NCCCC1C(=O)NN=Cc1cc([N+](=O)[O-])ccc1O (stereo not given),86.6,8.2,nt,90.3*,nt
COc1ccc(N=c2cc(-c3ccc(OC)cc3)oc3ccccc23)cc1,nt,53.1*,-1.7,nt,22.7
Fc1ccc(C[n+]2c(-c3ccccc3)cc(-c3ccccc3)cc2-c2ccccc2)cc1,nt,-16.0,4.0,nt,nt
Cc1nnc2ccc(-c3ccc(NC(=O)c4ccc(N5CCCCC5)nn4)cc3)nn12,nt,-13.0,nt,nt,nt
COc1ccccc1NC(=O)C(C)OC(=O)c1cccc(-n2cnnn2)c1 (stereo not given),10.1,-4.6,-3.1,5.4,nt
COc1cccc(-c2sc3ccc(OC)cc3c2-c2ccc(OCCN3CCCC3)cc2)c1,90.4*,28.6,nt,95.3*,nt
Cc1ccc(S(=O)(=O)N2CCCCC2C(=O)Nc2nc(-c3ccccn3)cs2)cc1 (stereo not given),nt,65.5*,nt,nt,nt
COc1nn(C)cc1C(=O)N1CCOC(c2cc(Cl)cc(Cl)c2)C1 (stereo not given),nt,6.0,nt,nt,nt
Cc1cc(=O)oc2c1c(C)nn2-c1nn[nH]n1,3.3,58.3*,-17.9,2.9,8.5
O=C(O)c1cc(-n2ccnc2)ccn1,nt,72.2*,nt,nt,nt
O=C(O)CC/C(=C\c1ccccc1[N+](=O)[O-])c1nc2ccccc2s1,9.0,-5.0,-6.6,-7.3,5.9
O=[N+]([O-])c1ccc(/C=N/Nc2ccc3ccccc3c2)o1,nt,nt,19.9,nt,-1.8
COc1ccccc1NC(=O)CSc1n[nH]c(-c2ccccn2)n1,-3.6,76.7*,9.9,0.9,-8.1
CCOc1ccc(-c2cn3c(CC(=O)Nc4ccc(F)cc4F)csc3n2)cc1,nt,2.0,nt,nt,nt
O=C1c2ccccc2C2=Nc3ccccc3SC(c3ccc(Cl)cc3)C12 (stereo not given),-22.6,53.0*,6.5,-6.7,4.7
Cc1nsc(C(=O)N2CCN(c3ccccc3F)CC2)n1,nt,3.0,nt,nt,nt
O=C(NCc1ccc2c(c1)OCO2)Nc1cccc(Cl)c1,-8.8,-19.9,-3.5,-3.2,58.7*
O=C(CSc1ccc(F)cc1)NCc1ccccc1-c1ccsc1,nt,-27.0,nt,nt,nt
SMILES,ugtP null kill,SSB-PriA inh,CCHFV vOTU inh,Sa RN4220 lethal,VHR inh abs
COc1ccc(C)cc1Nc1nc(-c2ccccc2O)nc2ccccc12,91.3*,-9.5,5.1,52.8,nt
CSc1nc2ccc3nc(NC(=O)CN4C(=O)CCC4=O)sc3c2s1,nt,0.0,nt,nt,nt
CN(CC(=O)Nc1ccc(Cl)c(C(F)(F)F)c1)CC(=O)NC1CCCCC1,-9.7,-6.1,nt,2.7,nt
N#Cc1c(N2CCCC2)nc(N)c2c(N)nc(N3CCCC3)cc12,-23.4,17.4,71.6*,8.0,65.7
CCCN1CCCc2cc(CCNS(=O)(=O)c3ccc4c(c3)OCCO4)ccc21,nt,67.0*,nt,nt,nt
Oc1cc(Nc2ccncc2)cc2cccnc12,0.5,103.9*,13.9,5.0,nt
O=C(NCCn1ccc(C(F)(F)F)n1)c1ccc(Br)o1,nt,2.0,nt,nt,nt
CCc1cccc(C)c1NC(=S)NCc1ccc2c(c1)cc(C)n2C,-11.0,52.9*,-0.1,25.4,-14.8
COC(=O)c1ccc(CSc2nnc(NC(=O)C3CC(=O)N(c4ccc(C)c(C)c4)C3)s2)o1 (stereo not given),nt,4.0,nt,nt,nt
CCN(CC)c1ccc(NC(=O)c2ccc3c(c2)OCO3)cc1,-3.0,23.9,5.4,-0.4,53.6*
Cc1cccc(C(=O)NC(C)C(=O)Nc2nc(-c3ccccn3)cs2)c1 (stereo not given),nt,100.0*,nt,nt,nt
O=C(OC1CN(c2nc3ccc(F)cc3s2)C1)c1ccc(Br)s1,nt,-11.0,nt,nt,nt
CCCN1CCCc2cc(CCNC(=O)OCC)ccc21,nt,71.0,nt,nt,nt
